Screening data as filed in PubChem.
POLB inh: blocks human DNA polymerase beta activity; Pol beta primer extension/strand displacement, fluorescence kinetic; AID 485314; P06746; Potency, µM (doses to about 114 µM), for inactives: at the top dose activity change, negative = inhibition, actives largely listed as inhibitors; hit rate 1.3% among 340,000; also: potency is read from the fitted curve at half-maximal effect; % is scaled to controls: 0 for no effect and ±100 for the full control effect
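10 nM enzyme + cpd, 15 min RT; start with substrate 50 nM final; read 0 min and after 10 min RT. Corrected, normalized data; 4-parameter Hill curve fit.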
Pol iota inh: inhibitors of human DNA polymerase iota; Q9UNA4; Potency, µM (top dose mostly 115 µM), for the others: at the highest dose activity, negative = inhibition, most hits filed as inhibitors; hit rate 1% among 390,000; Pol iota fluorescent replication assay, 10 min; AID 588590; also: potency is read from the fitted curve at half-maximal effect
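Fluorescent replication assay read twice, at 0 min and 10 min after adding 50 nM (final) substrate. Enzyme (10 nM) and compounds were first incubated 15 min at room temperature; enzyme-free buffer wells were negative controls.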
Pol eta inh-1: DNA polymerase eta (human) inhibition. recombinant Pol eta, fluorescent DNA replication assay. Potency, µM (top dose mostly 114 µM), without a hit: at the highest dose activity change, negative = inhibition, most hits filed as inhibitors. hit rate 1.2% among 390,000. AID 588591; also: potency is read from the fitted curve at half-maximal effect; % is scaled to controls: 0 for no effect and ±100 for the full control effect
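Fluorescent replication assay: 50 nM final substrate added after a 15 min room-temperature compound preincubation with 10 nM enzyme. Signal taken at 0 min and again at 10 min.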
Pol kappa inh-1: inhibitors of human DNA polymerase kappa. Q9UBT6. Potency, µM (highest dose often 107 µM), without a hit: at the highest dose activity, negative = inhibition, actives largely listed as inhibitors. purified Pol kappa, fluorescent DNA synthesis assay, 10 min. hit rate 0.53% among 400,000; also: potency is read from the fitted curve at half-maximal effect; % is scaled to controls: 0 for no effect and ±100 for the full control effect
Target sequence (Q9UBT6 whole entry, looked up): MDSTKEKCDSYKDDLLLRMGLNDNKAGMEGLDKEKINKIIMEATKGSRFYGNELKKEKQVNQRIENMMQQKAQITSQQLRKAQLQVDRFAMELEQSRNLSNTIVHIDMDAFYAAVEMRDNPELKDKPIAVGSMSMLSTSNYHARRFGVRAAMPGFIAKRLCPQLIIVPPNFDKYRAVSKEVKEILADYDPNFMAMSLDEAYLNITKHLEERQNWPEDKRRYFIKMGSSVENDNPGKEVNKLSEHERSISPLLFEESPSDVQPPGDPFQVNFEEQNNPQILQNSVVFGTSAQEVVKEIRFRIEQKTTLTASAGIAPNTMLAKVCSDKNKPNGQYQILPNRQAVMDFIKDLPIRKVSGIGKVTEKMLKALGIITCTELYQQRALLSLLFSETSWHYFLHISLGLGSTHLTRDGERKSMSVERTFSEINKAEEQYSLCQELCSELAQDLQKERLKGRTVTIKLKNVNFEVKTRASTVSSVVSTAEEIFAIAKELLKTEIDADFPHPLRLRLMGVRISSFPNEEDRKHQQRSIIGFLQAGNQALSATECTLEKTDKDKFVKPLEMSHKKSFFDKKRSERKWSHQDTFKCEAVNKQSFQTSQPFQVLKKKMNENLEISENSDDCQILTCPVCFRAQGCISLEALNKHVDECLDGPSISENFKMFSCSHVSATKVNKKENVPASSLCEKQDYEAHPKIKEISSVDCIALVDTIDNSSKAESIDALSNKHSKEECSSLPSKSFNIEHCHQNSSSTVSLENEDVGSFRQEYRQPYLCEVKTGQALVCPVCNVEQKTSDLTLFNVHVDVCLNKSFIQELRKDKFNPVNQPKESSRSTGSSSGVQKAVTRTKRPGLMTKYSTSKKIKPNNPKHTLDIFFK
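Activity was followed as the change in fluorescence between reads at 0 and 10 min after starting the reaction with 50 nM substrate. Beforehand, 10 nM polymerase had been preincubated with compound for 15 min at room temperature.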
PI5P4K alpha inh: PI5P4K alpha (human) kinase inhibition | P48426 | PI5P4Kalpha enzyme, ADP-Glo luminescence, 60 min; stronger effect = lower value | max response, % | hit rate 1.2% among 330,000 | AID 652105; active = max response of -50% or lower; inconclusive = between -30% and -50%; inactive = -30% or higher; also: value at the top dose of about 77 µM; % is scaled to controls: 0 for no effect and ±100 for the full control effect
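Reactions run in 0.038 M HEPES pH 7.4, 0.28 mM EGTA, 0.1% CHAPS and 5% DMSO, with PI5P4Kalpha, substrate, compound and 5 microM ATP final, one hour at room temperature. Readout is ADP-Glo luminescence.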
WRN helicase inh: inhibitors of human WRN helicase; AID 651768; Q14191; WRN helicase unwinding, fluorescent forked duplex, kinetic; hit rate 0.46% among 360,000; Potency, µM (doses to about 114 µM), for inactives: at the top dose activity change, negative = inhibition, actives largely listed as inhibitors; also: potency is read from the fitted curve at half-maximal effect; % is scaled to controls: 0 for no effect and ±100 for the full control effect; nearly all actives have a fitted effect of over 55% in size
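Primary qHTS, 1536-well format. 20 nM WRN + compound, 15 min RT; start with 100 nM forked fluorophore/quencher duplex, 2 mM ATP (final); kinetic read ex 525/em 598 nm.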
TbPGK inh: validation of Trypanosoma brucei phosphoglycerate kinase inhibitors; shares compounds with Pol kappa inh-1; TbPGK coupled GAPDH assay, Kinase-Glo luminescence; Potency, µM (top dose mostly 57.5 µM), inactives show top-dose activity change, negative = inhibition, hits mostly inhibitors; hit rate 79% among 500; AID 686980; also: potency is read from the fitted curve at half-maximal effect; % is scaled to controls: 0 for no effect and ±100 for the full control effect; nearly all actives have a fitted effect of over 65% in size
Pol iota confirm: Confirm cherry-picked inhibitors of human polymerase iota. shares compounds with Pol kappa inh-1. Pol iota primer extension, TAMRA/BHQ fluorescence. Potency, µM, actives largely listed as inhibitors. hit rate 77% among 1,500. AID 720496; also: potency is read from the fitted curve at half-maximal effect
Pol kappa inh-2: confirmation of human DNA polymerase kappa inhibitors; Potency, µM, usual class: inhibitors; hit rate 76% among 920; shares compounds with Pol eta inh-1; AID 720501; purified Pol-kappa, fluorescent strand-displacement substrate; also: potency is read from the fitted curve at half-maximal effect
Pol eta inh-2: Pol eta (human) inhibition, cherry-pick confirmation; shares compounds with Pol eta inh-1; Pol eta primer extension, TAMRA/BHQ fluorescence, 10 min; Potency, µM, usual class: inhibitors; hit rate 64% among 2,600; also: potency is read from the fitted curve at half-maximal effect
The depositor's hits bear a star; ? = inconclusive; nt = no result shown; [ ] = dose if it differs, or a comment. Sampled rows, rich in hits. Any-hit rate of the full collection: about 2.8%. Unless noted, calls follow the shape of the dose curve; as a rule, active = well fitted curve in the direction sought with a large enough effect; inconclusive = small, poorly fitted or top-dose-only effect, or another doubt; inactive = no such curve, though single readings can be large; an effect the other way counts as inactive or inconclusive.

SMILES	POLB inh	Pol iota inh	Pol eta inh-1	Pol kappa inh-1	PI5P4K alpha inh	WRN helicase inh	Pol iota confirm	Pol kappa inh-2	Pol eta inh-2	others
Nc1nccc(-c2ccc(-n3cccc3)cc2)n1	2.0%	10.6%	-4.6%	-1.9%	4.8	-0.3%	nt	nt	nt
C/C=C/C=C/C(=O)[C@@H]1[C@@H]([C@]2(C)OC(=O)C(C)=C2O)[C@H]2/C(=C(O)/C=C/C=C/C)C(=O)[C@]1(C)C(=O)C2(C)O (stereo partly drawn)	-20.3%	2.82µM*	2.51µM*	8.91µM*	?	?	11.9*	nt	4.26*
C=C(C)C(=O)Nc1cccc(C2=NOC3(C2)C[C@H](C(N)=O)N(C(=O)c2ccccc2C(=O)c2ccccc2)C3)c1 (stereo partly drawn)	8.91µM*	44.7µM*	5.62µM*	?	-26.3	?	47.4*	nt	19*
Cc1cc[n+](-c2[nH]c(=O)sc2/C=N/N=C(\[O-])c2ccccc2)cc1	14.1µM*	25.1µM*	?	?	?	?	37.7*	nt	26.9*
CCOc1ccc(-n2nc(CO)c(C(=O)NCCCc3ccccc3)n2)cc1	-6.0%	23.5%	-11.4%	-20.7%	nt	nt	nt	nt	nt
Nc1ccc2c(c1Cl)C(=O)c1ccc(N)c(Cl)c1C2=O	2µM*	?	8.91µM*	?	-2.1	-26.5%[11.6 µM]	16.8*	nt	42.6*
CCN(c1ccccc1)S(=O)(=O)c1nnc(NC(=O)COc2cccc(C)c2)s1	1.7%	19.2%	-8.1%	-1.5%	nt	nt	nt	nt	nt
CCOC(=O)c1cc(-c2ccccc2C)nn1CC1CC(c2cccnc2)=NO1 (stereo not drawn)	nt	15.5%	-22.1%	2.9%	-4.8	11.0%	nt	nt	nt
CC(C)(C)NC(=O)Cn1cc(S(=O)(=O)Cc2ccc(F)cc2)c2ccccc21	1.5%	14.4%	16.2%	-0.5%	nt	nt	nt	nt	nt
O=[N+]([O-])c1cc(/C=N/Nc2nc3ccccc3[nH]2)c(O)cc1O	20µM*	44.7µM*	4.47µM*	39.8µM*	-73.3*	?	?	nt	?
CCN(CC)CCC(=O)Nc1cccc2c1C(=O)c1ccccc1C2=O	20µM*	15.8µM*	-28.3%	-21.0%	1.1	?	?	nt	nt
CCCc1c(C)[nH]c2ccc(C(=O)O)cc2c1=S	?	6.31µM*	3.16µM*	31.6µM*	?	25.1µM*	16.8*	nt	5.36*
COc1cc(/C=C2\SC(=O)N(Cc3ccc(F)cc3)C2=O)cc([N+](=O)[O-])c1O	0.0%	-9.9%	50.1µM*	5.3%	?	-14.0%[11.6 µM]	84.4*	26.7*	75.7*
CCCCN(C(=O)C(C)Oc1ccc(Br)cc1)c1c(N)n(CC(C)C)c(=O)[nH]c1=O (stereo not drawn)	nt	10.3%	-12.6%	-16.5%	0.9	-14.7%	nt	nt	nt
O=C(CCc1ccco1)CCc1ccco1	nt	25.1µM*	?	?	-26.5	-13.2%[11.6 µM]	?	33.6*	75.7*
Cc1ccc(-c2cc(C(=O)N/N=C/c3c(C)nn(C)c3C)c3ccccc3n2)cc1C	?	22.4µM*	?	3.1%	11.2	-23.5%[57.1 µM]	?	nt	nt
CC1=C/C(=C\c2ccc(Br)o2)C(=O)O1	6.31µM*	10µM*	2.24µM*	25.1µM*	?	20µM*	16.8*	16.8*	10.7*	TbPGK inh=3.66µM*
NS(=O)(=O)c1ccc(CCNC(=O)COc2ccc3c4c(c(=O)oc3c2)CCC4)cc1	-11.3%	-7.4%	-1.0%	-8.2%	2.8	0.1%	nt	nt	nt
Cc1ccc(S(=O)(=O)N2[C@@H](c3ccc(Cl)cc3)C(C(=O)O)=CC[C@H]2c2ccc(C(C)C)cc2)cc1	nt	-5.6%	?	-38.4%	-5.0	-1.0%	59.7*	42.3*	84.9*
N=C1/C(=C\c2ccc(-c3ccc(C(=O)O)cc3)o2)C(=O)N=C2SC=C(c3ccccc3)N12	?	?	3.55µM*	50.1µM*	-70.3*	-23.9%[11.6 µM]	37.7*	nt	26.9*
CCOC(=O)c1[nH]c(C)c(C(=O)C(C)C)c1C	2.8%	11.0%	-7.3%	-14.8%	nt	1.4%	nt	nt	nt
CC(=O)Nc1ccc(-n2nnnc2SCC(=O)Nc2cccc(NC(=O)c3ccco3)c2)cc1	?	28.2µM*	?	-55.0%	2.8	8.7%	53.2*	nt	?
CCCN1C(=O)CC(c2ccc(OC)c(OC)c2)C1=O (stereo not drawn)	nt	nt	nt	nt	6.8	-2.0%	nt	nt	nt
O=c1c(S(=O)(=O)c2ccc(Cl)cc2)cn(Cc2ccccc2)c2ccc(F)cc12	-17.8%	56.2%	-9.9%	-0.2%	-3.5	6.1%	nt	nt	nt
COc1cccc(CNC(=O)CSc2ccc(-c3sc(-c4ccccc4)nc3C)nn2)c1	0.9%	12.4%	-17.7%	-22.3%	nt	nt	nt	nt	nt
O=C(C1COc2ccccc2O1)N1CCc2ccccc21 (stereo not drawn)	31.6µM*	44.7µM*	79.4µM*	?	nt	?	75.2*	nt	?
COc1ccc(-c2ccc3oc(-c4ccc(OC)cc4)c(C#CCCO)c3c2)cc1	nt	35.5µM*	44.7µM*	7.6%	?	0.1%	37.7*	nt	nt
NS(=O)(=O)c1ccc(N=Nc2ccc(=O)[nH]c2O)cc1	6.31µM*	?	10µM*	?	-79.8*	50.1µM*	37.7*	15*	?	TbPGK inh=5.17µM*
